This note sets out measurements from PubChem BioAssay (Tox21).

The nature of assay [1]: qHTS assay to test for compound auto fluorescence at 535 nm (green) in HEK293 cells (AID 720680). (In qHTS, concentration-response curves come from the screen itself.)
A short description of assay [2]: qHTS assay to test for compound auto fluorescence at 460 nm (blue) in HEK293 cell free culture (AID 720681). The method, boiled down:
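Blue fluorescence (Ex 405/Em 460 nm, triamterene-equivalent) was read immediately after pin transfer of compound or DMSO into medium (DMEM, 10% FBS) without cells.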

Assay [3] can be described thus: qHTS assay to test for compound auto fluorescence at 535 nm (green) in HEK293 cell free culture (AID 720682). In a few lines:
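Compounds were pin-transferred into cell-free DMEM with 10% FBS, and green fluorescence was read at excitation 485 nm and emission 535 nm. Intensities were expressed as fluorescein-equivalent values.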

Assay [4] can be described thus: qHTS assay to test for compound auto fluorescence at 590 nm (red) in HEK293 cell free culture (AID 720683). In a few lines: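 Red-channel autofluorescence of compounds in culture medium (DMEM, 10% FBS), no cells, measured at 540/590 nm. Rose Bengal sodium is the reference fluorophore for equivalence.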
Assay [5] is described as follows: qHTS assay to test for compound auto fluorescence at 590 nm (red) in HepG2 cell free culture (AID 720684). The method, boiled down:
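No cells present: MEM + 10% FBS only. Compound pinned in, red label read (540/590 nm). Activity = fluorescence equivalent to Rose Bengal sodium.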

Assay [6] is described as follows: qHTS assay to test for compound auto fluorescence at 460 nm (blue) in HepG2 cell free culture (AID 720685). In a few lines:
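Cell-free plates of MEM plus 10% FBS received 23 nL compound or DMSO vehicle; blue-channel (405/460 nm) intensity scored against triamterene as reference fluorophore.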

Assay [7] can be described thus: qHTS assay to test for compound auto fluorescence at 460 nm (blue) in HepG2 cells (AID 720687). The method, boiled down:
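Blue-channel autofluorescence (Ex/Em 405/460 nm, triamterene-equivalent) was measured after 1 hr compound exposure at 37 C, 5% CO2. Cells were HepG2, plated overnight at 37 C in MEM plus 10% FBS.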

Assay [8] deals with Glucocorticoid receptor (Homo sapiens) (UniProt P04150). Briefly: qHTS assay to identify small molecule agonists of the glucocorticoid receptor (GR) signaling pathway (AID 720691; active means well fitted activation curve with a large enough effect in the signal ratio in the repeat runs, not every such curve was filed as active; the % refers to the signal ratio). The method, boiled down: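 Steps: seed GR-bla HeLa cells, incubate 4 h at 37 C/5% CO2; pin-transfer DMSO-dissolved compounds; incubate 18 h at 37 C; add LiveBLAzer B/G FRET substrate; after 2 h at room temperature, measure fluorescence.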

For assay [9] the target is unchanged. Briefly: qHTS assay to identify small molecule antagonists of the glucocorticoid receptor (GR) signaling pathway (AID 720692; active means well fitted inhibition curve with a large enough effect in the signal ratio in the repeat runs, not every such curve was filed as active; the % refers to the signal ratio). The method, boiled down:
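Antagonism was scored as loss of dexamethasone-driven (5 nM final) reporter signal in HeLa cells bearing a glucocorticoid response element–beta-lactamase construct, after 18 h compound exposure at 37 C and 2 h FRET substrate loading.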

A short description of assay [10]: qHTS assay for identifying genotoxic compounds that show differential cytotoxicity against isogenic chicken DT40 cell lines with known DNA damage response pathways - wild type cell line (AID 743012). Further: nearly all actives have a fitted effect of over 60% in size. Further: potency means the concentration at half of the fitted maximal effect. In a few lines:
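Cytotoxicity in repair-proficient parental chicken DT40 cells serves as the comparator for Rad54/Ku70- and Rev3-deficient lines. Cells were exposed to compounds for 40 h at 37 C/5% CO2, and ATP-based luminescence (CellTiter-Glo) measured viability.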

The nature of assay [11]: qHTS assay for identifying genotoxic compounds that show differential cytotoxicity against isogenic chicken DT40 cell lines with known DNA damage response pathways - Rev3 mutant cell line (AID 743014). Further: nearly all actives have a fitted effect of over 55% in size. Further: potency means the concentration at half of the fitted maximal effect.
The nature of assay [12]: qHTS assay for identifying genotoxic compounds that show differential cytotoxicity against isogenic chicken DT40 cell lines with known DNA damage response pathways - Rad54/Ku70 mutant cell line (AID 743015). Further: nearly all actives have a fitted effect of over 60% in size.
Assay [13] can be described thus: qHTS assay to identify small molecule antagonists of the androgen receptor (AR) signaling pathway using the MDA cell line - cell viability counter screen (AID 743041; further: nearly all actives have a fitted effect of over 45% in size). The method, boiled down: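 Using the breast carcinoma line MDA-kb2 AR-luc, test chemicals were co-incubated with R1881 for 16 h; CellTiter-Fluor reagent, added at 15.5 h, provided a fluorescence measure of live cells.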

A short description of assay [14]: qHTS assay to identify small molecule antagonists of the androgen receptor (AR) signaling pathway - cell viability counter screen (AID 743033; further: nearly all actives have a fitted effect of over 45% in size).
Assay [15] can be described thus: qHTS assay to identify small molecule antagonists of the glucocorticoid receptor (GR) signaling pathway - cell viability counter screen (AID 720693). Further: nearly all actives have a fitted effect of over 55% in size.
For assay [16], the target named is Androgen receptor (Homo sapiens) (UniProt P10275). Briefly: qHTS assay to identify small molecule antagonists of the androgen receptor (AR) signaling pathway (AID 743035; active means well fitted inhibition curve with a large enough effect in the signal ratio in the repeat runs, not every such curve was filed as active; the % refers to the signal ratio). In a few lines: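 Steps: seed AR-UAS-bla GripTite HEK293 cells, incubate 4 h at 37C; pin in test compound, then add agonist R1881; incubate 16 h at 37C; add LiveBLAzer B/G FRET substrate, 2 h at room temperature; read fluorescence.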

The target is the same in assay [17]. Briefly: qHTS assay to identify small molecule agonists of the androgen receptor (AR) signaling pathway using the MDA cell line (AID 743040; further: nearly all actives have a fitted effect of over 20% in size). In a few lines:
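Stable MMTV-luciferase reporter in MDA-kb2 cells; note the promoter carries GR as well as AR response elements. 16 h compound treatment, 37C, 0% CO2; ONE-Glo luminescence endpoint.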

The target is the same in assay [18]. Briefly: qHTS assay to identify small molecule antagonists of the androgen receptor (AR) signaling pathway using the MDA cell line (AID 743042; further: nearly all actives have a fitted effect of over 55% in size). In a few lines:
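Antagonist mode: compounds plus R1881 agonist added to MDA-kb2 AR-luc cells, incubated 16 h at 37C. Luciferase reporter luminescence quantified, with multiplexed CellTiter-Fluor readout for cell viability.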

For assay [19] the target is unchanged. Briefly: qHTS assay to identify small molecule agonists of the androgen receptor (AR) signaling pathway (AID 743036; active means well fitted activation curve with a large enough effect in the signal ratio in the repeat runs, with a control signal flat, not every such curve was filed as active; the % refers to the signal ratio). The method, boiled down: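 Activation was read as beta-lactamase FRET signal from LiveBLAzer B/G substrate, added for 2 h at room temperature. Before that, GeneBLAzer AR-UAS-bla GripTite (HEK293) cells had 16 h compound exposure at 37C.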

Values without a mark were called inactive. Results filed as inconclusive are left out. The source made the active and inactive calls. Unless noted, the call rests on the fitted dose curve; in most records, active means well fitted curve in the direction sought with a large enough effect in the repeat runs; inconclusive means weak or mixed curves; inactive means no such curve, though single readings can be large; an effect the other way counts as inactive or inconclusive.
On the % scale 0 is the no-effect control and ±100 the full control effect.

Glucocorticoid receptor (Homo sapiens), sequence (P04150 whole entry, looked up): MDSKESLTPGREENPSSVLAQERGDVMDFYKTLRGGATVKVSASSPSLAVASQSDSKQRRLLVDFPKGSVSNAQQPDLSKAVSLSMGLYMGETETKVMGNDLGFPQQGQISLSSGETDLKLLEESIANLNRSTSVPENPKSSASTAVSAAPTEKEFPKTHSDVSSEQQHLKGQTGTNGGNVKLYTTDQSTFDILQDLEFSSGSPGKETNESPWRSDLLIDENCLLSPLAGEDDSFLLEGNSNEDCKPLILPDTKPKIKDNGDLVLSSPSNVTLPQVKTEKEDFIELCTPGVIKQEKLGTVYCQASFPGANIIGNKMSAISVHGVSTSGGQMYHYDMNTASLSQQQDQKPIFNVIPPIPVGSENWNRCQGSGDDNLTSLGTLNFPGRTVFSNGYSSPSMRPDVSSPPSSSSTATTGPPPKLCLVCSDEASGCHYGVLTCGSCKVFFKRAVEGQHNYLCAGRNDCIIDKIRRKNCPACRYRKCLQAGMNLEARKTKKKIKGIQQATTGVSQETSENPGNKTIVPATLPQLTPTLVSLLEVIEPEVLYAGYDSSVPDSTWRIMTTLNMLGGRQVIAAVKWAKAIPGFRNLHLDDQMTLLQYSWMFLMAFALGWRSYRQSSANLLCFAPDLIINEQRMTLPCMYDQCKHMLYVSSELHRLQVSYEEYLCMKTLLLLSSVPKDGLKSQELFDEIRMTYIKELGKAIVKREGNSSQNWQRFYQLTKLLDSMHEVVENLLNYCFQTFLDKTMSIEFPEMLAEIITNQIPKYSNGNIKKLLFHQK
Androgen receptor (Homo sapiens), sequence (P10275 whole entry, looked up): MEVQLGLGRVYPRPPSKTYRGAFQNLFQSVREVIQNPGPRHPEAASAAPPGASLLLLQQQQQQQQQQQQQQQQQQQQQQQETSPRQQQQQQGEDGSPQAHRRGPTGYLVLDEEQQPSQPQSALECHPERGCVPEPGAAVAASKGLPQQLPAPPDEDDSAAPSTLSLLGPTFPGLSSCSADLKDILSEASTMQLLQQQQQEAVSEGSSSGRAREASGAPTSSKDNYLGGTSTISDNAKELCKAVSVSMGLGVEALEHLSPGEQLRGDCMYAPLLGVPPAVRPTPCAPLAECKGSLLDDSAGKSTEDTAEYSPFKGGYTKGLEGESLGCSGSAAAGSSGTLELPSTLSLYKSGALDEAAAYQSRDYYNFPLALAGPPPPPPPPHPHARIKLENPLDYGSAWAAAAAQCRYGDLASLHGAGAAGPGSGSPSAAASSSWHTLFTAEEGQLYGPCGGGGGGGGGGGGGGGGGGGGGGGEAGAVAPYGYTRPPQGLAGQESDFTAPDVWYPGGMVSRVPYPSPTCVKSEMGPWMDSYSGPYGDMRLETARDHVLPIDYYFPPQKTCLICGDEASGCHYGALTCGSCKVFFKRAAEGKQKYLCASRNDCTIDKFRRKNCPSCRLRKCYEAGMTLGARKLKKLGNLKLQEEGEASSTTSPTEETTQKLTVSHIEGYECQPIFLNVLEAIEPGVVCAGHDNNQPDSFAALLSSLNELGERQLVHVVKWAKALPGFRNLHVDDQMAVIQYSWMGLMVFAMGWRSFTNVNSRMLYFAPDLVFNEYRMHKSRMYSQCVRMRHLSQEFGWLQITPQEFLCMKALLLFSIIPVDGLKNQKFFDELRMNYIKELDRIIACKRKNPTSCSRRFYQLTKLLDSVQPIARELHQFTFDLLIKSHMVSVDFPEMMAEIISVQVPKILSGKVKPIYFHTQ

With `CC(=O)CCCCn1c(=O)c2c(ncn2C)n(C)c1=O`, the fluorescence, % of fluorescein in [1] was 0.0863% [at 18.6 µM]. Further, the fluorescence, % of fluorescent control is 0.0365% [at 18.6 µM] in [2], 0.153% [at 18.6 µM] in assay [4], 0.0657% [at 18.6 µM] in assay [6] and 0.0705% [at 18.6 µM] in [7]. The activity change in [3] was 0.0172% [at 18.6 µM]. Moreover, the fluorescence, % of Rose Bengal in [5] was -0.221% [at 18.6 µM]. For the same compound, the Potency entry in [8], in assay [10], in assay [11], in assay [12] and in assay [13] was “inactive” each time. For the same compound, in assay [9], the result was inactive.
For the compound `CCCN1C[C@H](CSC)C[C@@H]2c3cccc4[nH]cc(c34)C[C@H]21`, the compound was called inactive in assay [1], in assay [2], in [3], in [4], in assay [5] and in [6]. In addition, the outcome in [7] and in assay [9] was inactive. Further, the Potency result in assay [8], in assay [11] and in assay [14] was “inactive” in each case.
In the case of `O=C(O)Cc1ccc(Cl)cc1Cl`, the result in [1], in assay [2], in assay [3], in assay [4], in assay [5] and in assay [6] was inactive. Besides, the compound was called inactive in assay [7], in assay [9], in assay [15] and in assay [17]. Further, the Potency in [10] was 61.1 µM (active); in assay [11], 27.3 µM (active). Besides, the Potency result in assay [14], in assay [16], in assay [13] and in [18] was “inactive” in each case.
Take `CC(C)N(c1ccccc1)C(C)C`: the outcome in assay [1], in [2], in [3], in assay [4], in [5] and in [6] was inactive. Besides, the compound was classed as inactive in assay [7] and in [9]. The Potency result in [8], in [10], in [11], in assay [12] and in [14] was “inactive” each time.
Consider `CC(C)NCC(O)COc1cccc2[nH]ccc12` (configuration not stated), for which the compound was called inactive in [1], in assay [2], in [3], in assay [4], in [5] and in assay [6]. Moreover, the call in [7], in assay [9], in [15], in [19] and in assay [17] was inactive. The Potency result in assay [8], in assay [10], in assay [11], in [12], in [14] and in assay [16] was “inactive” each time. The Potency result in assay [13] and in assay [18] was “inactive” each time.
Regarding `CCOC(=O)/C=C/c1ccccc1`, the compound was called inactive in assay [1], in assay [2], in assay [3], in assay [4], in assay [5] and in [6]. Besides, the outcome in [7] and in assay [15] was inactive. Further, the Potency result in assay [10], in assay [11], in assay [12], in [14] and in assay [13] was “inactive” each time.
`CC(C)C(=O)OCCc1ccccc1`: the outcome in assay [1], in assay [2], in assay [3], in assay [4], in [5] and in assay [6] was inactive. In addition, the call in [7] and in assay [15] was inactive. Further, the Potency entry in assay [10], in assay [11], in [12] and in assay [14] was “inactive” each time.
